# According to the supplement of paper PMC12819154, “High-throughput peptide-centric local stability assay extends protein–ligand identification to membrane proteins, tissues and bacteria” (Nature Structural & Molecular Biology, 2025):
# Compound: Nc1ncnc2c1ncn2[C@@H]1O[C@H](COP(=O)(O)OP(=O)(O)OP(=O)(O)O)[C@@H](O)[C@H]1O [adenosine 5'-triphosphate]
# Assay: log2 fold change of tryptic peptide abundance, ligand vs vehicle (limited proteolysis) (log2 ratio); higher = more trypsin-susceptible (destabilized)
# Conditions: ligand concentration: 5 mM; sample: E. coli desalted lysate; replicate design: treated before aliquoting
# Method: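 HT-PELSA: desalted E. coli K-12 BW25113 lysate (with 12 mM MgCl2) incubated with 5 mM ATP (pH 7) or water for 30 min at 25 C, then a 4 min trypsin pulse at 22 C. Peptides were quantified by DIA-MS (4 replicates). Value is the peptide log2 fold change (treated/control); negative = stabilized. Scale: negative = ligand-stabilized region.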
# 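Also: lysate desalted by size exclusion to strip endogenous ATP, peptide intensities built from DIA-NN precursor signals, and peptides missing any value discarded before comparison.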
# Chain of UniProt P25742 (P25742 whole entry): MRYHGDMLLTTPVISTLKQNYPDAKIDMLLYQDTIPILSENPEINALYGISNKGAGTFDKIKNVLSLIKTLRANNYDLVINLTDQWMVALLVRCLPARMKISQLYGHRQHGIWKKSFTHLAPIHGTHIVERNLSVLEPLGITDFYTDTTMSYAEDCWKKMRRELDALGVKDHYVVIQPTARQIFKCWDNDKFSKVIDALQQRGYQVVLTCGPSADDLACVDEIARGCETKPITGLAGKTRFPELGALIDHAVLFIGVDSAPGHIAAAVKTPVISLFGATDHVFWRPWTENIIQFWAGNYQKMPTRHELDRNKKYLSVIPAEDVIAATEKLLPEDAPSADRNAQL
# Chain of UniProt P31802 (P31802 whole entry): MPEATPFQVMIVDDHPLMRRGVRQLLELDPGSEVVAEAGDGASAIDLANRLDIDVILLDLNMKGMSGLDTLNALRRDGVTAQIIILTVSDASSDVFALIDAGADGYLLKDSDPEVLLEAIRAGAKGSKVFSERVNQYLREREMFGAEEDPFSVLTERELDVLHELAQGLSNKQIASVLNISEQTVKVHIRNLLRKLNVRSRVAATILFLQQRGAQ
# Chain of UniProt P37749 (P37749 whole entry): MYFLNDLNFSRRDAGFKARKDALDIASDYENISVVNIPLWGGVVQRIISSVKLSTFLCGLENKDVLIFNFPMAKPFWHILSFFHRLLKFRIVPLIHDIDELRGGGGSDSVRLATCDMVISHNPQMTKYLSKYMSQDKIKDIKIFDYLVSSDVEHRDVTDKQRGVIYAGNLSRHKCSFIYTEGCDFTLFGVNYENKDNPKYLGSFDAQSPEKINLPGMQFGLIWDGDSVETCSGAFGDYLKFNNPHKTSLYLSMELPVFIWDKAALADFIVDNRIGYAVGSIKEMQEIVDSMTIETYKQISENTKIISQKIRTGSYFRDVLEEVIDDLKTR
# Chain of UniProt P0A8Y3 (P0A8Y3 whole entry): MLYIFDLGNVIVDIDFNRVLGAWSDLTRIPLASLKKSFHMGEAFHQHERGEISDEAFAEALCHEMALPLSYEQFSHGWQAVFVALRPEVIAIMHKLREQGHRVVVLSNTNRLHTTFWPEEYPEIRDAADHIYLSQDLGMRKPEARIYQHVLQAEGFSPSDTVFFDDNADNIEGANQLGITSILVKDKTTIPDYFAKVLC
# Chain of UniProt P08179 (P08179 whole entry): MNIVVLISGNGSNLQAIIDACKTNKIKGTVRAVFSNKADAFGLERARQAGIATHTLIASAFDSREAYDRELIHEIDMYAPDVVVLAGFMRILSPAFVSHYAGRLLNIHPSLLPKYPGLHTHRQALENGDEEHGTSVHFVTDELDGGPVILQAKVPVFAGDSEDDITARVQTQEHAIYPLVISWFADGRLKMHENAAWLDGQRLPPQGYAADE
# Chain of UniProt P10443 (P10443 whole entry): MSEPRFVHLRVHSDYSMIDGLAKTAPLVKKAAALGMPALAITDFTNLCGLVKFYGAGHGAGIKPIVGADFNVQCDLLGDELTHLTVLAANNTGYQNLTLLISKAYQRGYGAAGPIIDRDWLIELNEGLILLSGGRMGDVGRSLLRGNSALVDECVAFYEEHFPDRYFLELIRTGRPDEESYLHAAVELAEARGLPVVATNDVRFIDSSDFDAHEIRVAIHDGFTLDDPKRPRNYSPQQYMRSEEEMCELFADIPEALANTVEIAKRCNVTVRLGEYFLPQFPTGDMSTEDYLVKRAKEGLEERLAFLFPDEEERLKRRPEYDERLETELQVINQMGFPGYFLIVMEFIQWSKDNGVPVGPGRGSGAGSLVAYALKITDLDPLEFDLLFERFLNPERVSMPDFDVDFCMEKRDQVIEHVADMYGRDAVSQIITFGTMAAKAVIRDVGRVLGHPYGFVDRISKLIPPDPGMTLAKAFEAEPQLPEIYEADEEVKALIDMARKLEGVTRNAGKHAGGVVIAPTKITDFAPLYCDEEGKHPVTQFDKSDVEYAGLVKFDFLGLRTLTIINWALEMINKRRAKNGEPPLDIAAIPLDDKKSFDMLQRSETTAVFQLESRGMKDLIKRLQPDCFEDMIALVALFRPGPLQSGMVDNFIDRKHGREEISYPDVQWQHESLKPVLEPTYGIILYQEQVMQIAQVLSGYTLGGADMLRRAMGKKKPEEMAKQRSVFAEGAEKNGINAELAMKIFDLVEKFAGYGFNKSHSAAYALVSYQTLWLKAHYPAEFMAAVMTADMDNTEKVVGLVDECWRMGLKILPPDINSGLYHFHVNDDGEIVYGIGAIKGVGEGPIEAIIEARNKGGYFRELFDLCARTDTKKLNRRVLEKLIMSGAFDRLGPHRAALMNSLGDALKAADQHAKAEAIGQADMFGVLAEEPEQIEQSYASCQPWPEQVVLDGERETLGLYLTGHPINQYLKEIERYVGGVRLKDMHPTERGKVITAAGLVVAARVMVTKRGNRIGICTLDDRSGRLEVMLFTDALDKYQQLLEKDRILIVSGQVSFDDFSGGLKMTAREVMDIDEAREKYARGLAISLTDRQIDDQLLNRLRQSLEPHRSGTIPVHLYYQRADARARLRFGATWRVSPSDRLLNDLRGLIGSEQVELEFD
# Chain of UniProt P0A959 (P0A959 whole entry): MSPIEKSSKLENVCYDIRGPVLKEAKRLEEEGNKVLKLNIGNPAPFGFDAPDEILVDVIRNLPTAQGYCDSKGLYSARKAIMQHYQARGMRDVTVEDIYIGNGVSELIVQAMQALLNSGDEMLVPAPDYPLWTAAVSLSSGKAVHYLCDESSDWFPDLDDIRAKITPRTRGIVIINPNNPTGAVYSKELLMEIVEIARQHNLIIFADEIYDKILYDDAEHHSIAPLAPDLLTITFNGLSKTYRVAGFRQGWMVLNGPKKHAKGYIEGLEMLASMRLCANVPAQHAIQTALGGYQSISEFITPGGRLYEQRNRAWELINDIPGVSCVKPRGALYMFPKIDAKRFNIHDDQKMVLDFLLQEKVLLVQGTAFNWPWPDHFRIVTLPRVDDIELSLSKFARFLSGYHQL
# Chain of UniProt P08142 (P08142 whole entry): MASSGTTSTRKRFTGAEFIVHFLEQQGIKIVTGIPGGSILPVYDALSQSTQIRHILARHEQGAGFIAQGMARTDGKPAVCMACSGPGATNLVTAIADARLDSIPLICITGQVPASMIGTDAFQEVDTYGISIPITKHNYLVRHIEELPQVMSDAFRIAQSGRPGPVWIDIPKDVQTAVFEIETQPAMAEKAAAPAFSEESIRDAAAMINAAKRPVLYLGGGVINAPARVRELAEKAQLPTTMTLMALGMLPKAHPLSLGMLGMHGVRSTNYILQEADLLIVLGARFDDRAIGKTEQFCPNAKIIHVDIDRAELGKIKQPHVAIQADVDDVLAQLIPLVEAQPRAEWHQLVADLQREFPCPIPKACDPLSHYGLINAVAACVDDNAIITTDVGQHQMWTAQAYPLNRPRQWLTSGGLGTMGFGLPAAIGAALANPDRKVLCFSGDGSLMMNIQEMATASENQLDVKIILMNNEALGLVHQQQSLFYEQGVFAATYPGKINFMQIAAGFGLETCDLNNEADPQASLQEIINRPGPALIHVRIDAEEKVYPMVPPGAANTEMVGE
row,Target,log2 fold change
1,"UniProt P0A8Y3 (peptide sequence: VVVLSNTNR, peptide start residue: 103)",0.564
2,"UniProt P0A959 (peptide sequence: QGWMVLNGPKKHAK, peptide start residue: 249)",1.18
3,"UniProt P37749 (peptide sequence: YMSQDKIK, peptide start residue: 132)",-0.295
4,"UniProt P08142 (peptide sequence: KRFTGAEFIVHFLEQQGIK, peptide start residue: 11)",1.49
5,"UniProt P08179 (peptide sequence: MHENAAWLDGQR, peptide start residue: 191)",-0.588
6,"UniProt P10443 (peptide sequence: GLPVVATNDVR, peptide start residue: 193)",0.539
7,"UniProt P31802 (peptide sequence: GMSGLDTLNALRR, peptide start residue: 64)",0.209
8,"UniProt P25742 (peptide sequence: SFTHLAPIHGTHIVER, peptide start residue: 116)",-1.07
